Source: PubChem BioAssay
D1 potentiator: Potentiators of Human D1 Dopamine Receptor: qHTS; hit rate 0.036% among 360,000; potentiation, % at 10 µM; HEK293 TREx D1 cells, calcium flux, dopamine EC20 potentiation; D(1A) dopamine receptor (Homo sapiens), P21728; in the data active means potentiation above about 30%
Target sequence (P21728 whole entry, looked up): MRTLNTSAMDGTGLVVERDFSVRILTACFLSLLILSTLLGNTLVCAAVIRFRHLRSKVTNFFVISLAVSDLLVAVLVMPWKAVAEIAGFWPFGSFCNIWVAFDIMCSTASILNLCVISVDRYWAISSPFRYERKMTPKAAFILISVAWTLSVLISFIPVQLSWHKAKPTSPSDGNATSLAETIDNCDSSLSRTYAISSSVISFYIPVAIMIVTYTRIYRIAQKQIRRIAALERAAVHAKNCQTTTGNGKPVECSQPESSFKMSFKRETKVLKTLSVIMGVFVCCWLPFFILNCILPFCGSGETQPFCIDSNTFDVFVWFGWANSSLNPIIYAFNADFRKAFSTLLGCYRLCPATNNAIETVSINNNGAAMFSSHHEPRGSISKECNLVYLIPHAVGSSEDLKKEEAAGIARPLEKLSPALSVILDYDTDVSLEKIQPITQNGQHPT
TRHR agonist: qHTS for Small Molecule Agonists and Allosteric Enhancers of Human TRH Receptor: Primary Screen for Agonists | TRHR cells, calcium flux fluo-8, FDSS agonist mode | activation, % at 2 µM | hit rate 0.18% among 360,000 | AID 493084, 2011
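Read-out: compound-evoked intracellular calcium rise in TRHR cells, fluo-8 dye, kinetic FDSS fluorescence at 1 s/cycle following a 10-cycle baseline. Cells cultured overnight before dye loading (30 min–1.5 h, RT).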
D1 agonist: Allosteric Agonists of the Human D1 Dopamine Receptor: qHTS; D(1A) dopamine receptor (Homo sapiens), P21728; HEK293 T-REx D1 cells, calcium flux, agonist mode; activation, % at 2 µM; hit rate 1% among 360,000; AID 504660, 2011
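Tetracycline-induced HEK293 TREx D1 cells, force-coupled to calcium signalling, were dye-loaded with a no-wash calcium kit. Compound was pin-added after a 10 s baseline. Fluorescence was read kinetically at 1 cycle/s for 180 s, with calcium rises flagged as agonism.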
TRHR PAM: qHTS for Small Molecule Agonists and Allosteric Enhancers of Human TRH Receptor: Primary Screen for Enhancers | enhancement, % at 2 µM | hit rate 0.66% among 360,000 | TRHR cells, fluo-8 calcium fluorescence, EC20 TRH enhancement; in the data active means enhancement above about 30%
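Enhancer read-out: after compound pinning and an initial kinetic agonist-mode read, an EC20 of TRH (10 nM final) was injected and fluo-8 calcium signal (Ex 480/Em 530) followed at 1 s/cycle for 100 cycles in TRHR-expressing cells.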
D1 antagonist: Antagonist of Human D 1 Dopamine Receptor: qHTS; D(1A) dopamine receptor (Homo sapiens), P21728; HEK293 TREx D1 cells, calcium flux, dopamine EC80; hits give low values; activity change, negative = inhibition, % at 10 µM; hit rate 3.2% among 360,000; AID 504652, 2011; in the data active means activity change below about -30%
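Allosteric or orthosteric antagonism assessed as attenuation of the calcium response to EC80 dopamine, added 180 s after compound, in induced HEK293 Trex D1 cells loaded with no-wash calcium dye.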
Numbers stand for hits. Only some compounds are listed: those with a hit (about 4.6% of all), similar ones and a draw of the others. Unless noted, no stated cut-off is given here; in the data, active means activation above about 30%; inactive means the rest.

How did O=C1C[C@H]2[C@H](CO)[C@@H](OC(=O)c3ccc(-c4ccccc4)cc3)C[C@H]2O1 do in these assays?
D1 potentiator: inactive; TRHR agonist: inactive; D1 agonist: inactive; TRHR PAM: inactive; D1 antagonist: inactive

How did CN(C)c1ccc(/C=C(/C(=O)c2ccc(Cl)cc2Cl)n2cncn2)cc1 do in these assays?
D1 potentiator: inactive; TRHR agonist: 75; D1 agonist: 200; TRHR PAM: inactive; D1 antagonist: -50

What do the screens show for `Cc1ccccc1NC(=O)CCn1nc(-c2ccccc2)c2ccccc2c1=O`?
D1 potentiator: inactive; TRHR agonist: inactive; D1 agonist: inactive; TRHR PAM: inactive; D1 antagonist: inactive

Results for Cc1ccc(C(=O)CSc2nc3cccnc3n2C)cc1 ?
D1 potentiator: inactive; TRHR agonist: inactive; D1 agonist: inactive; TRHR PAM: inactive; D1 antagonist: -37

Results for N#C/C(=C\c1ccc(N2CCOCC2)o1)C(=O)Nc1ccc(O)cc1 ?
D1 potentiator: inactive; TRHR agonist: inactive; D1 agonist: 41.0; TRHR PAM: inactive; D1 antagonist: inactive

What do the screens show for `Cc1cc(-c2ccc(C)c(S(=O)(=O)NCCc3ccco3)c2)on1`?
D1 potentiator: inactive; TRHR agonist: inactive; D1 agonist: inactive; TRHR PAM: inactive; D1 antagonist: -33.5

How did COc1ccc(-n2cnc3cc(C(=O)NCCC4=CCCCC4)ccc32)cc1 do in these assays?
D1 potentiator: inactive; TRHR agonist: inactive; D1 agonist: inactive; TRHR PAM: inactive; D1 antagonist: inactive

How did NC(N)=NN=C1CCC(c2ccccc2)CC1 (configuration not stated) do in these assays?
D1 potentiator: 37; TRHR agonist: inactive; D1 agonist: inactive; TRHR PAM: inactive; D1 antagonist: inactive

Results for O=C(CCc1nc2cccnc2n1Cc1ccccc1)NCc1cccc(Cl)c1 ?
D1 potentiator: inactive; TRHR agonist: inactive; D1 agonist: inactive; TRHR PAM: inactive; D1 antagonist: inactive

What do the screens show for `Cc1cc(OCc2cc(C(=O)N(C)CCOc3ccccc3)no2)cc(C)c1Cl`?
D1 potentiator: inactive; TRHR agonist: inactive; D1 agonist: 37; TRHR PAM: inactive; D1 antagonist: inactive

Results for COc1ccc(-c2nc(SCC(=O)NC(C)CCc3ccccc3)n[nH]2)cc1 (configuration not stated) ?
D1 potentiator: inactive; TRHR agonist: inactive; D1 agonist: inactive; TRHR PAM: inactive; D1 antagonist: -33

Results for COc1ccccc1N1CCN(C(=O)c2cc3c(=O)n(Cc4cccs4)ccc3nc2C)CC1 ?
D1 potentiator: inactive; TRHR agonist: inactive; D1 agonist: inactive; TRHR PAM: inactive; D1 antagonist: inactive

What do the screens show for `COc1ccc(CCC(=O)NCc2nc3cccnc3n2Cc2ccccc2)cc1`?
D1 potentiator: inactive; TRHR agonist: inactive; D1 agonist: inactive; TRHR PAM: inactive; D1 antagonist: inactive

What do the screens show for `CC(=O)C1=C(O)C(=O)N(c2cccc(C(=O)O)c2)C1c1ccccc1F` (configuration not stated)?
D1 potentiator: inactive; TRHR agonist: inactive; D1 agonist: inactive; TRHR PAM: inactive; D1 antagonist: -87.1

Results for COc1ccc(CCNC(=O)CC2SC(=NCc3ccccc3OC)NC2=O)cc1 (configuration not stated) ?
D1 potentiator: inactive; TRHR agonist: inactive; D1 agonist: inactive; TRHR PAM: inactive; D1 antagonist: inactive

Results for CCOc1ncccc1C(=O)OCC(=O)Nc1ccc(S(=O)(=O)N2CCOCC2)cc1 ?
D1 potentiator: inactive; TRHR agonist: inactive; D1 agonist: inactive; TRHR PAM: inactive; D1 antagonist: inactive

How did CC(C)(C)OC(=O)CC12CCCCC1NC(=O)O2 (configuration not stated) do in these assays?
D1 potentiator: inactive; TRHR agonist: inactive; D1 agonist: inactive; TRHR PAM: inactive; D1 antagonist: inactive

What do the screens show for `Fc1ccc(-c2nc(-c3cccs3)c(-c3cccs3)[nH]2)cc1`?
D1 potentiator: inactive; TRHR agonist: inactive; D1 agonist: inactive; TRHR PAM: inactive; D1 antagonist: inactive

What do the screens show for `COc1ccc(Nc2nc(-c3cccs3)cs2)c(OC)c1`?
D1 potentiator: inactive; TRHR agonist: inactive; D1 agonist: inactive; TRHR PAM: inactive; D1 antagonist: inactive

How did CSc1ccccc1NC(=O)c1ccncc1 do in these assays?
D1 potentiator: inactive; TRHR agonist: inactive; D1 agonist: inactive; TRHR PAM: inactive; D1 antagonist: inactive

How did S=C(NCCc1ccccc1)NC1CC2CCC(C1)N2Cc1ccccc1 (configuration not stated) do in these assays?
D1 potentiator: inactive; TRHR agonist: inactive; D1 agonist: 39.2; TRHR PAM: inactive; D1 antagonist: -66.2

What do the screens show for `CC(=O)c1cccc(NC(=S)N2CCC(Cc3ccccc3)CC2)c1`?
D1 potentiator: inactive; TRHR agonist: inactive; D1 agonist: inactive; TRHR PAM: inactive

How did Cc1cc(C(=S)N2CCOCC2)c(C)n1-c1ccc(Cl)cc1 do in these assays?
D1 potentiator: inactive; TRHR agonist: inactive; D1 agonist: inactive; TRHR PAM: inactive; D1 antagonist: -31

How did Cc1ccc(C(=O)O/N=C(\N)c2cccc([N+](=O)[O-])c2)cc1 do in these assays?
D1 potentiator: inactive; TRHR agonist: inactive; D1 agonist: inactive; TRHR PAM: inactive; D1 antagonist: inactive

What do the screens show for `CCOc1ccc(CNC(=O)c2cc3c(=O)n(Cc4cccs4)ccc3nc2C)cc1`?
D1 potentiator: inactive; TRHR agonist: inactive; D1 agonist: inactive; TRHR PAM: inactive; D1 antagonist: inactive

How did Cc1oc(-c2ccccc2)nc1C(=O)OCC(=O)NC(C)c1ccccc1 (configuration not stated) do in these assays?
D1 potentiator: inactive; TRHR agonist: inactive; D1 agonist: inactive; TRHR PAM: inactive; D1 antagonist: inactive

How did CC(=O)c1ccc(NC(=O)c2ccc(-c3nc(COc4ccc(C)cc4)c(C)o3)cc2)cc1 do in these assays?
D1 potentiator: inactive; TRHR agonist: inactive; D1 agonist: inactive; TRHR PAM: inactive; D1 antagonist: inactive

Results for CCN(CC)C(=O)C1CCCN(c2ccccc2[N+](=O)[O-])C1 (configuration not stated) ?
D1 potentiator: inactive; TRHR agonist: inactive; D1 agonist: inactive; TRHR PAM: 37; D1 antagonist: inactive

Results for Cc1nc(Nc2ccc(S(N)(=O)=O)cc2)sc1C(=O)Nc1ccccc1 ?
D1 potentiator: inactive; TRHR agonist: inactive; D1 agonist: inactive; TRHR PAM: inactive; D1 antagonist: -55

What do the screens show for `CC1=C(c2ccc(C)cc2)S(=O)(=O)N(Cc2ccc(C(=O)Nc3ccc(C)c(F)c3)cc2)C1=O`?
D1 potentiator: inactive; TRHR agonist: inactive; D1 agonist: inactive; TRHR PAM: inactive; D1 antagonist: inactive

What do the screens show for `COc1cn(CC(=O)Nc2ccc(C)cc2)c(CN2CCCCC2)cc1=O`?
D1 potentiator: inactive; TRHR agonist: inactive; D1 agonist: inactive; TRHR PAM: inactive; D1 antagonist: -46

Results for O=C(CSc1n[nH]c(=O)n1Cc1ccccc1)Nc1ccc(F)c(F)c1F ?
D1 potentiator: inactive; TRHR agonist: inactive; D1 agonist: 34.2; TRHR PAM: inactive; D1 antagonist: inactive

Results for CC(C)c1cnc2c(c1SCC(=O)NCc1ccccc1)c(=O)n(C)c(=O)n2C ?
D1 potentiator: inactive; TRHR agonist: inactive; D1 agonist: inactive; TRHR PAM: inactive; D1 antagonist: inactive
